This passage reports Potency, outcome and max activation results from PubChem BioAssay (Tox21).

Molecules are shown by their SMILES. Unmarked numbers belong to inactive results. Results filed as inconclusive are left out. Activity calls are given as the source filed them. Unless noted, the call rests on the fitted dose curve; in most records, active means well fitted curve in the direction sought with a large enough effect in the repeat runs; inconclusive means weak or mixed curves; inactive means no such curve, though single readings can be large; an effect the other way counts as inactive or inconclusive.

Assay [1] is described as follows: qHTS assay to identify small molecule agonists of the estrogen receptor alpha (ER-alpha) signaling pathway in the presence of an antagonist - cell viability counter screen (AID 1259386).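 Further: cells exposed to compounds for 22 h at 37 °C before the viability read; nearly all actives have a fitted effect of over 30% in size.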 Further: potency means the concentration at half of the fitted maximal effect. In short, it runs like this:
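Cytotoxicity was measured in parallel with the ERE-luciferase agonist screen, in the same wells. The cells were VM7Luc4E2, which endogenously express ER-alpha, and treatment was with compounds plus 10.0nM ICI-182,780 for 22hr.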
On the technique in general: qHTS replaces the single test concentration by a dilution series.

The target of assay [2] is Progesterone receptor (Homo sapiens) (UniProt P06401). Kind of assay: qHTS assay to identify small molecule agonists of the progesterone receptor (PR) signaling pathway (AID 1346784; calls by dose curve; further: nearly all actives have a fitted effect of over 30% in size). In a few lines: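 Compounds were tested for PR agonism in HEK 293T cells bearing a beta-lactamase gene under UAS control. Treatment lasted 16 hr at 37C; signal came from fluorescence of a FRET substrate.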
Sequence of Progesterone receptor (Homo sapiens) (P06401 whole entry, looked up): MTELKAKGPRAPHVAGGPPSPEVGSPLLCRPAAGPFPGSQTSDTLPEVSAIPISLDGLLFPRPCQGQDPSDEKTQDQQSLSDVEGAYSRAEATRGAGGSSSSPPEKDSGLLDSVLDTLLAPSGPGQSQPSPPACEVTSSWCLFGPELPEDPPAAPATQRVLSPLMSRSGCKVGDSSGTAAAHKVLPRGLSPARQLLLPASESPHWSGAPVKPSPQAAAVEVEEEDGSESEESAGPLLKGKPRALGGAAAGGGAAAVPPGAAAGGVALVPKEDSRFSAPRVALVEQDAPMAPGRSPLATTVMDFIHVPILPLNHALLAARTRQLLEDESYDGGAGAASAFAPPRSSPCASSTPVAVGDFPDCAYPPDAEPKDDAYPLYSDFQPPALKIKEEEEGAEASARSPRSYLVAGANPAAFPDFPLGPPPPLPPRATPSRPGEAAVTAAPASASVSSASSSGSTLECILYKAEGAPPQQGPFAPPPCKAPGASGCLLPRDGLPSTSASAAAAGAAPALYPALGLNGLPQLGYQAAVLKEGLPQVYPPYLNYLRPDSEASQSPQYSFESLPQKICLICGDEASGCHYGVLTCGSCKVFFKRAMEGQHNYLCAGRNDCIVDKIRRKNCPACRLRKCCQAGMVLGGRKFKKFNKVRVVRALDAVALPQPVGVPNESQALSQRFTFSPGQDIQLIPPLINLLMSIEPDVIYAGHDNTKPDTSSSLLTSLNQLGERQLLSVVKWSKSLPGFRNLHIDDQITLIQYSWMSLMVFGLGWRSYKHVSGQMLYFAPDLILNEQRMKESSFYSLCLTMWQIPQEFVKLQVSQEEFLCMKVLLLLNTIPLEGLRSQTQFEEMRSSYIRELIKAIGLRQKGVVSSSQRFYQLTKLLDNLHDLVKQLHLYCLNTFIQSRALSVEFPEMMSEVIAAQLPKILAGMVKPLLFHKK

Assay [3] shares this target. Kind of assay: qHTS assay to identify small molecule antagonists of the progesterone receptor (PR) signaling pathway (AID 1346795; active means well fitted inhibition curve with a large enough effect in the signal ratio in the repeat runs, not every such curve was filed as active; the % refers to the signal ratio; further: potency means the concentration at half of the fitted maximal effect). In short, it runs like this: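 In HEK293T cells bearing the PR-UAS-bla reporter, compound effects on promegestone-driven (1 nM) beta-lactamase expression are assessed after 16 hr using a fluorescent FRET substrate incubated 2 hr at room temperature.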

Assay [4] is described as follows: qHTS assay to identify small molecule antagonists of the progesterone receptor (PR) signaling pathway - cell viability counter screen (AID 1346798). Further: series mostly up to about 92 µM; nearly all actives have a fitted effect of over 50% in size. In short, it runs like this: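 Following a 4 hr attachment, PR-UAS-bla HEK293T cells in charcoal-stripped FBS medium were exposed to compounds with R5020 for 16 hr; CellTiter-Glo was added and luminescence read after 30 min at room temperature.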

The nature of assay [5]: qHTS assay to identify small molecule antagonists of the TGF-beta/Smad signaling pathway - cell viability counter screen (AID 1346824). Further: nearly all actives have a fitted effect of over 50% in size. In a few lines: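 SBE-bla HEK 293T cells were plated overnight at 37 C, then given compounds in DMSO plus TGF-beta1 (added as 0.25 ng/mL solution) for 5 hr. After the bla read, CellTiter-Glo was added to the same wells and luminescence read after 30 min at room temperature.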

Assay [6] is described as follows: qHTS assay to identify small molecule agonists of the TGF-beta/Smad signaling pathway - cell viability counter screen (AID 1346829). Further: top concentration of the series differs between compounds; nearly all actives have a fitted effect of over 45% in size. In short, it runs like this: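 SBE-bla HEK 293T cells plated overnight, compound exposure 5 hr at 37 C. Viability read in the same wells by CellTiter-Glo luminescence after 30 min at room temperature, following the beta-lactamase read.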

In assay [7] the target is Thyrotropin-releasing hormone receptor (Homo sapiens) (UniProt P34981). Kind of assay: qHTS assay to identify small molecule antagonists of the thyrotropin-releasing hormone receptor (TRHR) signaling pathway (AID 1346877; active means well fitted inhibition curve with a large enough effect in the repeat runs, not every such curve was filed as active; further: series mostly up to about 51 µM). In a few lines: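 Antagonism is measured as suppression of the calcium response to 1 nM TRH in TRHR-HEK293 cells that have been dye-loaded for 2 h at 37 °C after overnight plating. Each compound is tested at 15 concentrations in triplicate.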
Sequence of Thyrotropin-releasing hormone receptor (Homo sapiens) (P34981 whole entry, looked up): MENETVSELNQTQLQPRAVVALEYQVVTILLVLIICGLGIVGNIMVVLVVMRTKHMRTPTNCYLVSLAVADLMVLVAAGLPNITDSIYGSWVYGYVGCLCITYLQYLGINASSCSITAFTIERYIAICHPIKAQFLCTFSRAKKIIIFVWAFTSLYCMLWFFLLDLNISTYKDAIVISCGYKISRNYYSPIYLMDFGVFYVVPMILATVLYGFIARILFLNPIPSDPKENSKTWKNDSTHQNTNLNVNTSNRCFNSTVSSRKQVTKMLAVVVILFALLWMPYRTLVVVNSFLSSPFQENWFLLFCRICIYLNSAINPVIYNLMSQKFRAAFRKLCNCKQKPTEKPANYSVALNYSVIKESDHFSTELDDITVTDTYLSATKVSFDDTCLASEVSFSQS

Assay [8] has the same target. Kind of assay: qHTS assay to identify small molecule agonists of the thyrotropin-releasing hormone receptor (TRHR) signaling pathway (AID 1346891; calls by dose curve; further: series mostly up to about 58 µM). In a few lines: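 Screening of agonists relied on calcium signalling in HEK293 cells expressing human TRHR: dye loading 2 h at 37 °C preceded compound addition and a 3-min fluorescence time course.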
The nature of assay [9]: Caspase-3/7 induction in HepG2 cells by small molecules, qHTS assay (AID 1346978). Further: nearly all actives have a fitted effect of over 15% in size. In short, it runs like this: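 Wild-type HepG2 cells (2,000/well) were settled 5 h at 37 C, 5% CO2, then exposed to compounds in DMSO for 17 h. Caspase-3/7 activity was read by luminescence 30 min after adding Caspase-Glo 3/7 reagent at room temperature.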
Assay [10] can be described thus: Caspase-3/7 induction in CHO-K1 cells by small molecules, qHTS cell viability counter screen (AID 1346979). Further: nearly all actives have a fitted effect of over 35% in size. Further: potency means the concentration at half of the fitted maximal effect. In a few lines: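 CellTiter-Fluor viability check, qHTS format: wild-type CHO-K1, 16hr compound treatment, 1hr reagent incubation, fluorescence read.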
Assay [11] in a line: Caspase-3/7 induction in CHO-K1 cells by small molecules, qHTS assay (AID 1346980). Further: nearly all actives have a fitted effect of over 15% in size. In a few lines:
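Wild-type cells were seeded at 1,500 per well and settled 5 hr at 37 C, 5% CO2, then exposed to DMSO-dissolved compounds for 17 hr. Caspase-Glo 3/7 reagent was added, and luminescence was read after 30min at room temperature.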

Assay [12] can be described thus: Human pregnane X receptor (PXR) small molecule agonists, qHTS cell viability counter screen (AID 1346977). Further: nearly all actives have a fitted effect of over 50% in size. Further: potency means the concentration at half of the fitted maximal effect. In short, it runs like this: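 Tox21 qHTS format; PXR-Luc HepG2, 2,000/well, charcoal-stripped FBS 5%. Cpd exposure 24hr. Read: CellTiter-Fluor fluorescence, multiplexed with luciferase.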
Assay [13] is described as follows: Caspase-3/7 induction in HepG2 cells by small molecules, qHTS cell viability counter screen (AID 1346981). Further: series mostly up to about 92 µM; nearly all actives have a fitted effect of over 30% in size. In a few lines:
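Cell viability is measured as a cytotoxicity counter screen alongside the Caspase-Glo 3/7 readout in identical wells. Wild-type HepG2 cells are treated with test compounds for 16 hr at 37 C before CellTiter-Fluor addition and a 1-hr incubation.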

In assay [14] the target is Nuclear receptor subfamily 1 group I member 2 (Homo sapiens) (UniProt O75469). Nature of the assay: Human pregnane X receptor (PXR) small molecule agonists, qHTS assay (AID 1346982). Further: nearly all actives have a fitted effect of over 35% in size. Further: potency means the concentration at half of the fitted maximal effect. In short, it runs like this: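 Cells: HepG2 stably carrying PXR-Luc. Medium held 5% charcoal-stripped FBS. Compounds in DMSO added after 5 hr plating, incubated 24 hr, then luminescence quantified with ONE-Glo.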
Sequence of Nuclear receptor subfamily 1 group I member 2 (Homo sapiens) (O75469 whole entry, looked up): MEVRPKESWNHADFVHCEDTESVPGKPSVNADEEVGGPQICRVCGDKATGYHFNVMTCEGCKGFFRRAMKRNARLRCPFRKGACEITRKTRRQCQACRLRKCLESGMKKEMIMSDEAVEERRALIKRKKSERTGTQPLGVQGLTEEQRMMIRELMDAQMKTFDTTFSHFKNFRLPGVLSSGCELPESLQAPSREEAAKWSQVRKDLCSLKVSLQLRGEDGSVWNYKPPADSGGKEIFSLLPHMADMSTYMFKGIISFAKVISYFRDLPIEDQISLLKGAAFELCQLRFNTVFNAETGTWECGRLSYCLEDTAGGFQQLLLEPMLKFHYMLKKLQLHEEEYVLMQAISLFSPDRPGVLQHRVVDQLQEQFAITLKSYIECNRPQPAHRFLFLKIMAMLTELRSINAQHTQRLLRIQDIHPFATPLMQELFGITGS

For assay [15] the target is unchanged. Kind of assay: CYP3A4 induction through human pregnane X receptor (PXR) by small molecules, qHTS assay (AID 1346984). Further: nearly all actives have a fitted effect of over 40% in size. In a few lines:
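Quantitative HTS in DPX-2 cells, i.e. HepG2 transfected with PXR response element and CYP3A4-promoter luciferase. Compounds in DMSO incubated 24hr at 37C; then P450-Glo CYP3A4 substrate, 3uM final, 3hr; One-Glo luminescence.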

Assay [16] has the same target. Nature of the assay: Human pregnane X receptor (PXR) activation by small molecules, qHTS assay (AID 1346985). Further: nearly all actives have a fitted effect of over 40% in size. Further: potency means the concentration at half of the fitted maximal effect. In short, it runs like this: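 DPX-2 cells (HepG2 co-transfected with a PXR response element and a CYP3A4-promoter luciferase construct) were seeded at 2,000 per well, rested 5 hr at 37C, then exposed to DMSO-dissolved compounds for 24 hr. Activation was read as luciferase luminescence.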

For assay [17], the target named is Cytochrome P450 2D6 (Homo sapiens) (UniProt P10635). Kind of assay: Cytochrome P450 Family 2 Subfamily D Member 6 (CYP2D6) small molecule antagonists: luciferase reporter qHTS assay (AID 1671196). Further: nearly all actives have a fitted effect of over 50% in size. Further: potency means the concentration at half of the fitted maximal effect. In a few lines:
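Enzyme and proluciferin substrate were first combined with test chemical for 10 min at room temperature. Adding NADPH regeneration solution started a 1 h reaction, stopped with luciferin detection reagent and read by luminescence 20 min later.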
A general note: A reporter such as luciferase makes a cellular process visible.

A short description of assay [18]: qHTS assay to identify small molecule agonists of the progesterone receptor (PR) signaling pathway - cell viability counter screen (AID 1346799; calls by dose curve; further: nearly all actives have a fitted effect of over 45% in size). In short, it runs like this: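 Here, 3,000 PR-UAS-bla HEK293T cells per well were treated with compounds for 16 hr after a 6 hr preincubation at 37C and 5% CO2; cell viability is the CellTiter-Glo luminescence signal.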

Assay [19] in a line: qHTS assay to identify small molecule agonists of the TGF-beta/Smad signaling pathway (AID 1346859; active means well fitted activation curve with a large enough effect in the signal ratio in the repeat runs, not every such curve was filed as active; the % refers to the signal ratio; further: series mostly up to about 77 µM). In a few lines:
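Each well held 4,000 SBE-bla HEK 293T cells incubated overnight before compound addition; 5 hr later the cleavable FRET substrate went on for 2 hr at room temperature, and fluorescence was read at two emissions.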

The target of assay [20] is Nuclear receptor subfamily 1 group I member 2 (Rattus norvegicus) (UniProt Q9R1A7). Kind of assay: Rat pregnane X receptor (rPXR) activation by small molecules, qHTS assay (AID 1346983). Further: nearly all actives have a fitted effect of over 20% in size. The following applies: rPXR luciferase reporter cells, One-Glo luminescence, 24 h; max activation: active compounds read high. In a few lines:
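Cell-based rPXR luciferase reporter assay, 2,000 cells per well, rested 5hr at 37 C before compound addition in DMSO, then 24 hr at 37 C. One-Glo reagent was added and luminescence read after 30 min at room temperature.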
On the % scale 0 is the no-effect control and ±100 the full control effect.

Sequence of Cytochrome P450 2D6 (Homo sapiens) (P10635 whole entry, looked up): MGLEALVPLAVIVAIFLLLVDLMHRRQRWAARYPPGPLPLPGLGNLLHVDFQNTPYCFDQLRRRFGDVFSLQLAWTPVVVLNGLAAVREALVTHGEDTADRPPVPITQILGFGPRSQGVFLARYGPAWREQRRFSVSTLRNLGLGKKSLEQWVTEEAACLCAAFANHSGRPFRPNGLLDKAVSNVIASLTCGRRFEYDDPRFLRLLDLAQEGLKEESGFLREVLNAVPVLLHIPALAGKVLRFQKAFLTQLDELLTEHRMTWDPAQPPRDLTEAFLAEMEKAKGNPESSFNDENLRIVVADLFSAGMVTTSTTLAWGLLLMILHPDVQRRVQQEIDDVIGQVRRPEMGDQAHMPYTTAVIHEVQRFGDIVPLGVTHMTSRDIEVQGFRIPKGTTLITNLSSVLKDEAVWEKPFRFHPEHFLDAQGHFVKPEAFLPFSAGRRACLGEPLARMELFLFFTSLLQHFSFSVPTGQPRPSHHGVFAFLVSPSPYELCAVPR
Sequence of Nuclear receptor subfamily 1 group I member 2 (Rattus norvegicus) (Q9R1A7 whole entry, looked up): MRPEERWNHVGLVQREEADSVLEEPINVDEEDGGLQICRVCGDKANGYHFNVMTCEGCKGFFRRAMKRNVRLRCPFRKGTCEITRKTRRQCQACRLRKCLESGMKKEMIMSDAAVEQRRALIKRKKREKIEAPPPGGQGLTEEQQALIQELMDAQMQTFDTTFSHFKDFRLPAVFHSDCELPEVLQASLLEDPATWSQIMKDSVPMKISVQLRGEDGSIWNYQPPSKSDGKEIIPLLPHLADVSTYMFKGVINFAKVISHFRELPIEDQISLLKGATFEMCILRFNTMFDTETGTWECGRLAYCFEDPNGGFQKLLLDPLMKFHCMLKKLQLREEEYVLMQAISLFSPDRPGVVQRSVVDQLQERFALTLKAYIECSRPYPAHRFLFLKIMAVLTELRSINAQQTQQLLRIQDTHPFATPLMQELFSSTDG

As for `CC(=O)OCCN(CCOC(C)=O)c1ccc(N=Nc2ccc([N+](=O)[O-])cc2C#N)cc1`, the Potency in [1] and in assay [10] was 54.5 µM (active) each time. Besides, the Potency result in assay [2], in assay [3], in assay [4], in [5], in assay [6] and in [8] was “inactive” throughout. In addition, the Potency result in assay [9] and in assay [11] was “inactive” throughout. In assay [7], the compound was classed as inactive.

For the compound `O=C(O)c1cccc(-c2noc(-c3ccccc3F)n2)c1`, the Potency result in assay [1], in assay [2], in assay [3], in assay [8], in assay [12] and in assay [9] was “inactive” throughout. Also, the Potency result in assay [11], in assay [13], in assay [15] and in [16] was “inactive” throughout. Moreover, the outcome in [7] was inactive. Moreover, the Potency in [14] was 0.006 µM (active); in [17] it was 3.47 µM (active).

On to `CCCCCCCCOc1ccc(C(=O)O)cc1`, for which the Potency result in assay [1], in assay [2], in assay [5], in [6], in assay [8] and in [9] was “inactive” in each case. The Potency result in assay [13] is “inactive”. Moreover, the results for the Potency in [3] and in [14] were 48 µM (active) and 60.4 µM (active), respectively. Moreover, the result in assay [7] was inactive.

For the compound `CC(=O)OCC(=O)NCCCOc1cccc(CN2CCCCC2)c1`, the Potency entry in assay [1], in [2], in assay [3], in [18], in [5] and in assay [6] was “inactive” in each case. Further, the Potency entry in assay [19], in [12], in assay [9], in assay [10], in assay [11] and in assay [13] was “inactive” in each case. Besides, the Potency result in assay [14], in [15] and in assay [16] was “inactive” in each case. The Potency in assay [17] is 15.5 µM (active).

With `O=C(OCC(O)CO)c1ccccc1Nc1ccnc2cc(Cl)ccc12` (centres undefined), the Potency result in assay [1], in assay [2], in [5], in [6], in assay [8] and in assay [9] was “inactive” throughout. The Potency entry in [11], in assay [13], in assay [15] and in assay [16] was “inactive” each time. Moreover, the Potency in assay [3] was 21.1 µM (active); in assay [12] it was 26.6 µM (active); in [14] it was 11.9 µM (active); in assay [17], 13.8 µM (active). Moreover, in assay [7], the compound was classed as inactive. The max activation in assay [20] is -2.2%.

In the case of `Clc1ccc(Nc2nnc(Cc3ccncc3)c3ccccc23)cc1`, the Potency entry in [1], in [2], in [5], in [6], in assay [19] and in assay [9] was “inactive” throughout. Besides, the Potency entry in assay [11] and in assay [15] was “inactive” throughout. Further, the Potency in assay [3] was 26.6 µM (active); in [14], 29.8 µM (active); in assay [16], 3.98 µM (active).

Take `CCOC(=O)C1=C(C)NC(C)=C(C(=O)OC)C1c1cccc(Cl)c1Cl` (centres undefined): the Potency entry in assay [1], in assay [2], in assay [6], in [19], in assay [8] and in assay [12] was “inactive” throughout. The Potency result in assay [9], in assay [11] and in assay [13] was “inactive” each time. The Potency in assay [3] is 3.76 µM (active); in assay [10], 13.3 µM (active). In addition, the result in [7] was inactive.

Consider `O=C(O)CCC(=O)C(=O)O`, for which the Potency entry in [1], in assay [2], in assay [3], in assay [4], in [5] and in [6] was “inactive” throughout. For the same compound, the Potency result in [12], in assay [9], in assay [10], in assay [11], in assay [13] and in [14] was “inactive” each time. Moreover, the Potency entry in assay [15] and in [16] was “inactive” in each case. For the same compound, in assay [17], the Potency was 71 µM (active).

As for `c1ccc(C[n+]2cccc3ccccc32)cc1`, the Potency entry in assay [1], in [2], in assay [3], in [4], in [5] and in assay [19] was “inactive” throughout. The Potency entry in assay [12], in assay [9], in [10], in assay [11] and in assay [14] was “inactive” each time. In addition, in assay [17], the Potency is 3.17 µM (active).

Regarding `CC(C)(C)CC(=O)OCC(=O)[C@@]1(O)CC[C@H]2[C@@H]3CCC4=CC(=O)C=C[C@]4(C)[C@H]3[C@@H](O)C[C@@]21C`, the Potency result in [1], in assay [2], in [5], in [6], in assay [19] and in assay [8] was “inactive” in each case. Also, the Potency result in assay [12], in assay [9] and in assay [11] was “inactive” throughout. Moreover, the figures for the Potency in assay [3] and in assay [17] were 21.1 µM (active) and 38.9 µM (active), respectively. The compound was called inactive in assay [7].

As for `C/C=C/C=C/C=O`, the Potency result in assay [1], in assay [2], in assay [4], in assay [18], in assay [5] and in [6] was “inactive” in each case. Moreover, the Potency result in assay [19], in assay [8], in [12], in assay [9], in [10] and in assay [11] was “inactive” throughout. Besides, the Potency result in assay [13], in [14] and in [17] was “inactive” in each case. Also, in [7], the result was inactive.
